For one test, the system named is ABL1. Set-up: species or system human, MV4-11 + K-562 + COLO205 + SK-N-BE2 + OVCAR-8. The following applies: read-out: apparent Kd, compound concentrations: 100 nM and 1000 nM (sheet 'Samples'), n = 1.
Another test concerns ABL2. The arrangement: species or system human, MV4-11 + K-562 + COLO205 + SK-N-BE2 + OVCAR-8. Particulars: read-out: apparent Kd, compound concentrations: 100 nM and 1000 nM (sheet 'Samples'), n = 1.
In the next test the test system is BCR. Set-up: species or system human, MV4-11 + K-562 + COLO205 + SK-N-BE2 + OVCAR-8. The following applies: read-out: apparent Kd, compound concentrations: 100 nM and 1000 nM (sheet 'Samples'), n = 1.
Another test relates to GAK. The arrangement: species or system human, MV4-11 + K-562 + COLO205 + SK-N-BE2 + OVCAR-8. The following applies: read-out: apparent Kd, compound concentrations: 100 nM and 1000 nM (sheet 'Samples'), n = 1.
The subject of a further test is RIPK2. The arrangement: species or system human, MV4-11 + K-562 + COLO205 + SK-N-BE2 + OVCAR-8. Particulars: read-out: apparent Kd, compound concentrations: 100 nM and 1000 nM (sheet 'Samples'), n = 1.
The test system of a further test is RIPK3. The arrangement: species or system human, MV4-11 + K-562 + COLO205 + SK-N-BE2 + OVCAR-8. Particulars: read-out: apparent Kd, compound concentrations: 100 nM and 1000 nM (sheet 'Samples'), n = 1.
A further test relates to CLK1. Set-up: species or system human, MV4-11 + K-562 + COLO205 + SK-N-BE2 + OVCAR-8. The following applies: read-out: apparent Kd, compound concentrations: 100 nM and 1000 nM (sheet 'Samples'), n = 1.
For a further test, the system named is CLK4. Set-up: species or system human, MV4-11 + K-562 + COLO205 + SK-N-BE2 + OVCAR-8. The following applies: read-out: apparent Kd, compound concentrations: 100 nM and 1000 nM (sheet 'Samples'), n = 1.
The next test has as its system CSNK2A2. Set-up: species or system human, MV4-11 + K-562 + COLO205 + SK-N-BE2 + OVCAR-8. The following applies: read-out: apparent Kd, compound concentrations: 100 nM and 1000 nM (sheet 'Samples'), n = 1.
A further test has as its system FRK. Set-up: species or system human, MV4-11 + K-562 + COLO205 + SK-N-BE2 + OVCAR-8. Particulars: read-out: apparent Kd, compound concentrations: 100 nM and 1000 nM (sheet 'Samples'), n = 1.
The subject of a further test is CSNK2A1;CSNK2A3. The arrangement: species or system human, MV4-11 + K-562 + COLO205 + SK-N-BE2 + OVCAR-8. The following applies: read-out: apparent Kd, compound concentrations: 100 nM and 1000 nM (sheet 'Samples'), n = 1.
A further test concerns FYN. The arrangement: species or system human, MV4-11 + K-562 + COLO205 + SK-N-BE2 + OVCAR-8. Particulars: read-out: apparent Kd, compound concentrations: 100 nM and 1000 nM (sheet 'Samples'), n = 1.
The subject of the next test is HCK. Set-up: species or system human, MV4-11 + K-562 + COLO205 + SK-N-BE2 + OVCAR-8. The following applies: read-out: apparent Kd, compound concentrations: 100 nM and 1000 nM (sheet 'Samples'), n = 1.
In another test the test system is LCK. The arrangement: species or system human, MV4-11 + K-562 + COLO205 + SK-N-BE2 + OVCAR-8. The following applies: read-out: apparent Kd, compound concentrations: 100 nM and 1000 nM (sheet 'Samples'), n = 1.
Another test concerns PTK6. The arrangement: species or system human, MV4-11 + K-562 + COLO205 + SK-N-BE2 + OVCAR-8. Particulars: read-out: apparent Kd, compound concentrations: 100 nM and 1000 nM (sheet 'Samples'), n = 1.
Another test concerns the target Q6ZSR9 (human, UniProt Q6ZSR9). The arrangement: species or system MV4-11 + K-562 + COLO205 + SK-N-BE2 + OVCAR-8. The following applies: read-out: apparent Kd, compound concentrations: 100 nM and 1000 nM (sheet 'Samples'), n = 1.
Another test has as its system RET. The arrangement: species or system human, MV4-11 + K-562 + COLO205 + SK-N-BE2 + OVCAR-8. Particulars: read-out: apparent Kd; compound concentrations: 100 nM and 1000 nM (sheet 'Samples'), CATDS: 1.39088138771742E-2; n = 1.
In the next test the test system is YES1. The arrangement: species or system human, MV4-11 + K-562 + COLO205 + SK-N-BE2 + OVCAR-8. The following applies: read-out: apparent Kd, compound concentrations: 100 nM and 1000 nM (sheet 'Samples'), n = 1.
Another test deals with AAK1. The arrangement: species or system human, MV4-11 + K-562 + COLO205 + SK-N-BE2 + OVCAR-8. Particulars: read-out: apparent Kd, compound concentrations: 100 nM and 1000 nM (sheet 'Samples'), n = 1.

Molecules are shown by their SMILES. Like-named read-outs stand apart in the source and are kept apart here.

Chain of Q6ZSR9 (Q6ZSR9 whole entry, looked up): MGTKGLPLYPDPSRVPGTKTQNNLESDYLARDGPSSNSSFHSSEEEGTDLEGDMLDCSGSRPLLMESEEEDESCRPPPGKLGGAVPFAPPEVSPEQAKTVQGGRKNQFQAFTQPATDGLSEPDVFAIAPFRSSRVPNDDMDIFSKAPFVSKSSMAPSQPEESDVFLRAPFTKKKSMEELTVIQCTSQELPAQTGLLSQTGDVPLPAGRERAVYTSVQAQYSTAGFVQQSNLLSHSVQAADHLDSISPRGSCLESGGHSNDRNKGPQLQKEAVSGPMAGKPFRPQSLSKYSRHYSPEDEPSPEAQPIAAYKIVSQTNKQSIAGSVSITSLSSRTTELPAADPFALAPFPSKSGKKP

Regarding `COc1cc(Nc2ccnc3cc(-c4ccncc4)ccc23)cc(OC)c1OC.Cl` [GW494610A], the potency estimated from few doses is 1070 nM in the test on ABL1 (CATDS: 2.4379025884203698E-2); 523 nM in the test with ABL2 (CATDS: 2.97420098626874E-2); 133 nM with BCR (CATDS: 4.8840213207685099E-2); 10.7 nM with GAK (CATDS: 0.18484170134518799); 7.12 nM in the test with RIPK2 (CATDS: 0.24490143470797801); 848 nM with RIPK3 (CATDS: 2.5857205413597002E-2).
In the case of `NC(=O)c1cccc(Nc2nccc(Nc3cccc4[nH]ncc34)n2)c1` [GW782612X], the potency estimated from few doses in the test on ABL1 (CATDS: 3.3551530123454902E-2) was 1900 nM; with ABL2 (CATDS: 4.6849720703519497E-2), 629 nM; with BCR (CATDS: 5.7731069178064698E-2), 381 nM; with CLK1 (CATDS: 3.6631639688053302E-2), 1340 nM; in the test with CLK4 (CATDS: 4.0513674478844103E-2) it was 951 nM; in the test on CSNK2A2 (CATDS: 3.4795292983427199E-2), 1630 nM. Also, the potency estimated from few doses in the test on FRK (CATDS: 5.5821190853221701E-2) was 411 nM; in the test with GAK (CATDS: 4.0699733875589103E-2), 937 nM; in the test with RIPK2 (CATDS: 7.1079405795032996E-2), 247 nM.
`O=C1N=C(NCc2cccs2)SC1Cc1ccc2ncccc2c1` (stereo not shown) [RO4629078-000]: the potency estimated from few doses in the test with ABL1 (CATDS: 1.03104130889283E-2) is 621 nM; in the test with ABL2 (CATDS: 1.75956171974825E-2) it was 217 nM; in the test on BCR (CATDS: 1.49763815406264E-2), 286 nM; in the test on CLK1 (CATDS: 1.45453045118455E-2) it was 302 nM; in the test with CLK4 (CATDS: 1.03422471087564E-2), 616 nM; in the test on CSNK2A1;CSNK2A3 (CATDS: 1.1621769953454601E-2) it was 472 nM. Besides, the potency estimated from few doses in the test on CSNK2A2 (CATDS: 1.0295745768990301E-2) was 623 nM; in the test with FRK (CATDS: 9.6278136963786204E-3) it was 738 nM; in the test with FYN (CATDS: 9.7047847946103404E-3), 723 nM; in the test on GAK (CATDS: 1.7863526328031998E-2) it was 211 nM; with HCK (CATDS: 1.13886455432966E-2), 493 nM; in the test with LCK (CATDS: 1.24730570121841E-2), 406 nM. In addition, the potency estimated from few doses is 699 nM with PTK6 (CATDS: 9.8307432544906398E-3); 314 nM with Q6ZSR9 (CATDS: 1.4224903483056099E-2); 328 nM with RET; 777 nM in the test on RIPK2 (CATDS: 9.4422951571236906E-3); 474 nM in the test on YES1 (CATDS: 1.15943383738287E-2).
As for `COc1ccccc1CCNC1=NC(=O)/C(=C/c2ccc3ncccc3c2)S1` [RO4503316-000], the potency estimated from few doses was 1540 nM in the test on AAK1 (CATDS: 8.9875957971869994E-2); 120 nM in the test on CLK1 (CATDS: 0.207972147405552); 86.4 nM with CLK4 (CATDS: 0.25242389415209998); 327 nM in the test on CSNK2A1;CSNK2A3 (CATDS: 0.132518653833052); 171 nM in the test with CSNK2A2 (CATDS: 0.17333569062509099); 1310 nM in the test with Q6ZSR9 (CATDS: 9.2411068480935804E-2).
As to `O=C1N=C(NCCc2ccccn2)S/C1=C\c1ccc2ncccc2c1` [RO4508346-000], the potency estimated from few doses is 711 nM with AAK1 (CATDS: 8.8556384492670503E-2); 485 nM with CLK1 (CATDS: 0.10354679729128299); 377 nM in the test with CLK4 (CATDS: 0.116533275678242); 262 nM in the test on CSNK2A1;CSNK2A3 (CATDS: 0.14119727464160201); 229 nM with CSNK2A2 (CATDS: 0.15250276369697799); 625 nM in the test with Q6ZSR9 (CATDS: 9.3045263541922094E-2). Moreover, the potency estimated from few doses with RIPK2 (CATDS: 9.0933210372185796E-2) was 663 nM.
Consider `NC1=NC(=O)/C(=C/c2ccc3ncccc3c2)S1` [RO4569139-000], for which the potency estimated from few doses is 1710 nM in the test on AAK1 (CATDS: 6.8889261451454395E-2); 259 nM in the test with CLK1 (CATDS: 0.136614362929); 1260 nM in the test with CLK4 (CATDS: 7.4487877667225894E-2); 256 nM in the test with CSNK2A1;CSNK2A3 (CATDS: 0.13735026532766101); 222 nM in the test on CSNK2A2 (CATDS: 0.14765038324125301); 1130 nM with Q6ZSR9 (CATDS: 7.6885749429296102E-2).
As to `COc1cc(Nc2nccc(N3CCC(NC(=O)C4COc5ccccc5O4)C3)n2)cc(OC)c1OC` (stereo not shown) [GSK1379761A], the results for the potency estimated from few doses with AAK1 (CATDS: 0.26357344915845798) and with Q6ZSR9 (CATDS: 0.25714063136794202) were 1120 nM and 1170 nM, respectively.
Consider `Cl.Cl.Cl.c1ccc(Oc2ccc(Nc3ccnc4cc(-c5ccc(CN6CCNCC6)o5)ccc34)cc2)nc1.c1ccc(Oc2ccc(Nc3ccnc4cc(-c5ccc(CN6CCNCC6)o5)ccc34)cc2)nc1` [GW567142A], for which the potency estimated from few doses with ABL1 (CATDS: 0.106160515103876) was 36.7 nM; in the test with ABL2 (CATDS: 3.7512936282147198E-2) it was 226 nM; in the test on BCR (CATDS: 2.8038265853645699E-2) it was 446 nM; in the test on FRK (CATDS: 2.55518807835587E-2), 566 nM; in the test on FYN (CATDS: 5.8978422577379903E-2), 93.1 nM; in the test with HCK (CATDS: 9.4879616105776998E-2), 43.2 nM. Moreover, the potency estimated from few doses with LCK (CATDS: 2.9875488877577801E-2) is 381 nM; in the test with PTK6 (CATDS: 5.6771173878132498E-2) it was 99.7 nM; with RIPK2 (CATDS: 5.5547059533083698E-2), 104 nM; in the test with RIPK3 (CATDS: 2.6794845522232699E-2) it was 500 nM; in the test on YES1 (CATDS: 0.102310323687496), 38.7 nM.
